# Assay results: PubChem BioAssay (NCI)
# This is part of a sample that, as a whole, favours compounds with a hit. Of some 83,000 tested, about 20% had one in any assay.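 Activity criterion: percent growth below 10, measured after cells in 96-well plates were exposed to a single compound concentration for 48 hours.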 Unmarked numbers belong to inactive results. The source made the active and inactive calls.
# What was measured:
# Experiment in all cases: NCI-60 one-dose screen, 48 h (100 = growth as untreated, 0 = no growth, -100 = all killed)
# Conditions in all cases: 10 µM unless noted
# HCT-15 colon = test system: HCT-15 colon
# HT29 colon = test system: HT29 colon
# SNB-75 CNS = test system: SNB-75 CNS
# SNB-19 CNS = test system: SNB-19 CNS
# U251 CNS = test system: U251 CNS
# PC-3 prostate = test system: PC-3 prostate
# SK-MEL-5 melanoma = test system: SK-MEL-5 melanoma
# UACC-62 melanoma = test system: UACC-62 melanoma
# LOX IMVI melanoma = test system: LOX IMVI melanoma
# SK-MEL-28 melanoma = test system: SK-MEL-28 melanoma
Compound,growth (HCT-15 colon),growth (HT29 colon),growth (SNB-75 CNS),growth (SNB-19 CNS) [%],growth (U251 CNS),growth (PC-3 prostate),growth (SK-MEL-5 melanoma),growth (UACC-62 melanoma),growth (LOX IMVI melanoma),growth (SK-MEL-28 melanoma)
CC1=CC(=O)OC1C/C=C(\C)CCC1[C@@]2(C)CCC[C@@](C)(C(=O)O)C2CC[C@@]1(C)O (stereo not given in full),14.1%,86.8%,74%,53.3,35.4%,59.1%,-23.8% (active),15.4%,97.3%,26.7%
O=C1c2cccc3cccc(c23)C(=O)N1CCCCCCCCCCN1C(=O)c2cccc3cccc(c23)C1=O,102%,106%,80.8%,104,100%,103%,102%,99.8%,102%,109%
O=c1oc2ccccc2cc1-c1cc(-c2ccc(-c3cc(-c4cc5ccccc5oc4=O)nc(-c4cc5ccccc5oc4=O)c3)cc2)cc(-c2cc3ccccc3oc2=O)n1,103%,108%,97.5%,96.9,99.6%,101%,101%,99.1%,102%,108%
Cc1csc(N/N=C/c2ccncc2)n1,103%,87.4%,105%,100,83.5%,111%,100%,93.2%,100%,110%
CC(C)(C)OC(=O)N1CCCN(CCNc2nccc(-c3c(-c4cccc(O)c4)nc4sccn34)n2)S1(=O)=O,99.9%,56.7%,84%,126,117%,85%,86.9%,12.1%,32.3%,45.4%
CCSc1cnnc2ccccc12,105%,106%,89.3%,106,102%,104%,107%,102%,103%,107%
C/C(=N\Nc1ccc([N+](=O)[O-])cn1)c1ccc(N)cc1,95.1%,101%,94.4%,95.9,95.7%,94.1%,101%,99.1%,100%,113%
c1ccc(CCn2cccc2)nc1,119%,114%,95.1%,105,103%,98.9%,109%,97.9%,98.6%,118%
S=C(Cc1ccccc1)N1CCN(c2ccccc2Cl)CC1,106%,100%,96.8%,116,99.2%,86.6%,90.9%,86.2%,105%,119%
CCCCCCCC/C=C/CCCCCCCC1=NC(C)(C)CN1C(C)C,-45.1% (active),-51.3% (active),25.5%,46.4,-76.1% (active),-74.4% (active),-86.3% (active),-60.5% (active),-81.2% (active),-82.8% (active)
CC(C)CC1NC(=O)C(CC(C)C)N(CO)C1=O (stereo not given),103%,94.3%,93.4%,99.6,111%,97.3%,104%,96.9%,106%,121%
O=C1/C(=C/c2ccccc2)SC(=Nc2ccccc2)N1Nc1ccccc1,9.11% (active),5.63% (active),24.2%,23.3,6.12% (active),9.43% (active),-95.7% (active),-4.34% (active),-62.1% (active),8.52% (active)
O=S(=O)(Nc1ccc2ccccc2c1)N1CCCCC1,40.6%,40.9%,52%,90.2,57.2%,61%,59.8%,56%,51.8%,73.6%
COc1cc(CN(CCC(O)N2CCCC2=O)Cc2ccc3c(c2)OCO3)cc(OC)c1OC (stereo not given),97.5%,98.3%,93.7%,99.5,102%,89.5%,111%,101%,94.9%,117%
C=C1C(=O)O[C@H]2[C@H]1CC/C(COC(=O)NCc1c[nH]c3ccc(OC)cc13)=C\CC[C@@]1(C)O[C@@H]21,-26.1% (active),-53.2% (active),63.2%,64.4,9.85% (active),-2.65% (active),15.1%,-31.6% (active),-59.6% (active),-23.9% (active)
O=c1nc(-c2ccccc2)c2cc(-c3ccc(N4CCOCC4)cc3)ccc2[nH]1,74%,84.5%,106%,87.4,69.9%,70.9%,83.6%,74.3%,74.5%,91.8%
COc1ccc(-c2cc(-c3cn(-c4cccc(Cl)c4)nc3-c3ccc(OC)cc3)[nH]c(=S)n2)cc1,95.4%,20.6%,102%,81.6,72.6%,67.3%,88.5%,88%,7.63% (active),95.5%
CCN(CC)CCNC(=O)C(F)(F)C(F)(F)C(F)(F)F,100%,115%,97.2%,116,104%,96%,105%,107%,104%,115%
Nc1c(C(=O)Nc2cccc(Cl)c2)sc2nc3c(cc12)C(=O)CCC3,32.4%,23.9%,25.9%,38.2,46.4%,29.1%,27.2%,43.7%,46.1%,51.4%
CC(C)(C)[Si](C)(C)OC1[C@@H](O[Si](C)(C)C(C)(C)C)[C@@H](CNC(=O)NC(=O)NC(=O)CI)O[C@H]1n1cnc2c(NC(=O)Nc3ccccc3)ncnc21 (stereo not given in full),83.1%,-39.8% (active),68.1%,103,32.5%,14.7%,102%,75.4%,-80.7% (active),125%
COc1ccc(C(=O)N2N=C(c3ccc(F)cc3)CC2c2cn(-c3ccccc3)nc2-c2ccccc2)cc1 (stereo not given),55.9%,37.6%,72.5%,80,30.6%,71.6%,90.7%,61%,41.8%,71.9%
CCCCCCCCCCCCCCCC1=NC(C)(C)CN1C(C)C,-63.5% (active),-50% (active),-13.4% (active),42.6,-67% (active),-41.4% (active),-86.1% (active),-75.5% (active),-79.4% (active),-80% (active)
O=C(Nc1ccccc1)c1cc2ccccc2s1,63.9%,104%,92.9%,99.7,89.4%,82%,56.7%,67.1%,83.4%,107%
O=C1CCCN1C1CCN2CCCc3cccc1c32 (stereo not given),102%,94.4%,105%,100,103%,91.3%,110%,93.6%,101%,115%
N#Cc1ccc(-c2ccc(-c3cccs3)o2)cc1F,79.7%,84.5%,44.9%,110,67.2%,87.5%,84.4%,81.6%,80.2%,91.9%
